Our source for the outcome and AC50 values is PubChem BioAssay (EPA / NIEHS).

Structures are written as SMILES. Calls of active or inactive are those of the source. Rule for the calls: active = hit-call score of the fitted dose curve at least 0.9, where 1 is the maximum; inactive = score below 0.9.

As usually defined, the AC50 is the concentration giving half of the maximal activity seen.

Common to all, as to conditions: mRNA level, 48 h; actives raise or lower the signal
Read-out in one assay: CYP2E1 (gene 1571)
In words: LTEA_HepaRG_CYP2E1: Life Technologies and Expression Analysis (LTEA) Assay for CYP2E1 using HepaRG (AID 2283485). The essentials:
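Readout is qRT-PCR of CYP2E1 mRNA, normalized to three housekeeping genes and fitted bidirectionally against 0.5% DMSO. HepaRG cells were dosed 48 h at eight concentrations, highest 100 uM with half-log dilutions.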

Read-out in a further assay: CYP4A11 (gene 1579)
In words: LTEA_HepaRG_CYP4A11: Life Technologies and Expression Analysis (LTEA) Assay for CYP4A11 using HepaRG (AID 2283486). The essentials: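 Human hepatic HepaRG cultures receive duplicate 48 h exposures across a concentration-response series topping at 100 uM. Expression changes in CYP4A11 are measured by qRT-PCR relative to DMSO controls.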

Read-out in assay [1]: Cytochrome P450 3A4 (Homo sapiens) (UniProt P08684)
In words: LTEA_HepaRG_CYP3A4: Life Technologies and Expression Analysis (LTEA) Assay for CYP3A4 using HepaRG (AID 2283487). The essentials: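 HepaRG, 48 h exposure, 8-pt CRC from 100 uM (half-log), 0.5% DMSO, duplicates; serum-free induction medium. Readout: CYP3A4 mRNA, qRT-PCR, ACTB/GAPDH/POLR2A normalization. Bidirectional fit vs DMSO.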

Read-out in assay [2]: Pro-epidermal growth factor (Homo sapiens) (UniProt P01133)
In words: LTEA_HepaRG_EGF: Life Technologies and Expression Analysis (LTEA) Assay for Epidermal growth factor (EGF) using HepaRG (AID 2283489). The essentials:
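Concentration-response mRNA assay: HepaRG cells dosed 48 h (max 100 uM, 0.5% DMSO), EGF measured by qRT-PCR and normalized to ACTB/GAPDH/POLR2A.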

Read-out in assay [3]: Early growth response protein 1 (EGR1) transcription factor, EGR1 (gene 1958)
In words: LTEA_HepaRG_EGR1: Life Technologies and Expression Analysis (LTEA) Assay for Early growth response protein 1 (EGR1) transcription factor using HepaRG (AID 2283490). The essentials:
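EGR1 expression change in human HepaRG after 48 h chemical exposure, assessed by housekeeping-normalized qRT-PCR; concentration-response up to 100 uM, fitted in both directions against DMSO controls.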

Read-out in assay [4]: Ezrin (EZR), EZR (gene 7430)
In words: LTEA_HepaRG_EZR: Life Technologies and Expression Analysis (LTEA) Assay for Ezrin (EZR) using HepaRG (AID 2283491). The essentials:
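Read-out is EZR transcript level by qRT-PCR, normalized to three housekeeping genes and fitted bidirectionally against the DMSO control. Human HepaRG cells received test chemicals for 48 h at eight half-log concentrations up to 100 uM in 0.5% DMSO.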

Read-out in another assay: CYP3A5 (gene 1577)
In words: LTEA_HepaRG_CYP3A5: Life Technologies and Expression Analysis (LTEA) Assay for CYP3A5 using HepaRG (AID 2283493). The essentials:
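Human HepaRG hepatic cells receive 48 h chemical treatment at eight concentrations (half-log steps from 100 uM) in 0.5% DMSO. Expression of CYP3A5 is quantified by Fluidigm qRT-PCR and normalized to three reference genes.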

Read-out in assay [5]: Fatty Acid-Binding Protein 1 (FABP1), FABP1 (gene 2168)
In words: LTEA_HepaRG_FABP1: Life Technologies and Expression Analysis (LTEA) Assay for Fatty Acid-Binding Protein 1 (FABP1) using HepaRG (AID 2283494). The essentials: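 Values reflect bidirectional concentration-response fitting of FABP1 mRNA change against 0.5% DMSO controls. Human HepaRG cultures received eight half-log doses (top 100 uM) for 48 h; expression quantified by TaqMan qRT-PCR with housekeeping-gene normalization.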

Read-out in assay [6]: Cytochrome P450 4A22 (Homo sapiens) (UniProt Q5TCH4)
In words: LTEA_HepaRG_CYP4A22: Life Technologies and Expression Analysis (LTEA) Assay for Cytochrome P450 4A22 (CYP4A22) using HepaRG (AID 2283495). The essentials: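 Concentration-response (8 points, max 100 uM, 0.5% DMSO) in human HepaRG liver cells after 48 h exposure. CYP4A22 mRNA by TaqMan qRT-PCR with housekeeping-gene normalization.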

Read-out in assay [7]: Cytochrome P450 7A1 (Homo sapiens) (UniProt P22680)
In words: LTEA_HepaRG_CYP7A1: Life Technologies and Expression Analysis (LTEA) Assay for Cytochrome P450 7A1 (CYP7A1) using HepaRG (AID 2283496). The essentials:
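HepaRG, 48 h exposure, 8-pt half-log series from 100 uM, 0.5% DMSO vehicle, duplicates. Readout: TaqMan qRT-PCR mRNA vs three housekeeping genes; bidirectional curve fit against DMSO baseline.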

Read-out in assay [8]: Glutamate-cysteine ligase catalytic (GCLC), GCLC (gene 2729)
In words: LTEA_HepaRG_GCLC: Life Technologies and Expression Analysis (LTEA) Assay for Glutamate-cysteine ligase catalytic (GCLC) using HepaRG (AID 2283498). The essentials:
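Oxidative-stress marker GCLC is measured as mRNA change in human HepaRG liver cells after 48 h chemical treatment in 0.5% DMSO, eight concentrations from 100 uM. Activity is fitted bidirectionally against vehicle.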

Read-out in assay [9]: growth arrest and DNA damage 45 (GADD45G), GADD45G (gene 10912)
In words: LTEA_HepaRG_GADD45G: Life Technologies and Expression Analysis (LTEA) Assay for growth arrest and DNA damage 45 (GADD45G) using HepaRG (AID 2283499). The essentials: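 Concentration-response in HepaRG: 48 h dosing, 0.5% DMSO, highest level 100 uM. GADD45G expression by qRT-PCR, normalised to endogenous controls; bidirectional fit to DMSO.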

Read-out in assay [10]: Glutamate-cysteine ligase regulatory (GCLM), GCLM (gene 2730)
In words: LTEA_HepaRG_GCLM: Life Technologies and Expression Analysis (LTEA) Assay for Glutamate-cysteine ligase regulatory (GCLM) using HepaRG (AID 2283500). The essentials:
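Endpoint is GCLM transcript level by qRT-PCR, normalized to three housekeeping genes, after 48 h chemical exposure of human HepaRG cells (0.5% DMSO vehicle, top 100 uM, half-log dilutions). Fitting was bidirectional relative to DMSO.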

Read-out in assay [11]: Glutathione S-transferase M3 (GSTM3), GSTM3 (gene 2947)
In words: LTEA_HepaRG_GSTM3: Life Technologies and Expression Analysis (LTEA) Assay for Glutathione S-transferase M3 (GSTM3) using HepaRG (AID 2283501). The essentials: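 Expression of GSTM3 is determined by qRT-PCR in human liver HepaRG cells treated 48 h with an 8-point half-log range from 100 uM in 0.5% DMSO.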

Read-out in assay [12]: Hypoxia-inducible factor 1-alpha (Homo sapiens) (UniProt Q16665)
In words: LTEA_HepaRG_HIF1A: Life Technologies and Expression Analysis (LTEA) Assay for Hypoxia-inducible factor 1 (HIF1A) Trancription factor using HepaRG (AID 2283503). The essentials: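 HIF1A transcript level read by qRT-PCR (ACTB, GAPDH, POLR2A normalization) after 48 h chemical exposure of HepaRG cultures. Eight half-log concentrations, top 100 uM, 0.5% DMSO vehicle, duplicates; bidirectional curve fit against DMSO baseline.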

Read-out in assay [13]: DNA damage-inducible transcript 3 (DDIT3), DDIT3 (gene 1649)
In words: LTEA_HepaRG_DDIT3: Life Technologies and Expression Analysis (LTEA) Assay for DNA damage-inducible transcript 3 (DDIT3) using HepaRG (AID 2283488). The essentials:
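Cells are human HepaRG liver cells treated for 48 h with eight half-log concentrations up to 100 uM in 0.5% DMSO. Transcript levels come from qRT-PCR normalized to three housekeeping genes, with activity fitted in both directions relative to vehicle.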

Read-out in assay [14]: Heat shock 70 kDa protein 1 (HSPA1A), gene 3303
In words: LTEA_HepaRG_HSPA1A: Life Technologies and Expression Analysis (LTEA) Assay for Heat shock 70 kDa protein 1 (HSPA1A) using HepaRG (AID 2283502). The essentials: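 Cells were plated and cultured for 48 h, then switched to serum-free induction medium. Chemicals were added at eight half-log concentrations up to 100 uM for 48 h. RNA was then isolated and HSPA1A measured by qRT-PCR with bidirectional curve fitting against DMSO.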

Read-out in assay [15]: Glutathione S-Transferase (GSTA2), GSTA2 (gene 2939)
In words: LTEA_HepaRG_GSTA2: Life Technologies and Expression Analysis (LTEA) Assay for Glutathione S-Transferase (GSTA2) using HepaRG (AID 2283497). The essentials:
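Oxidative-stress marker GSTA2 is quantified by TaqMan qRT-PCR in HepaRG cultures treated 48 h across an eight-point range to 100 uM. Expression is normalized to endogenous controls and compared with 0.5% DMSO vehicle.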

Read-out in assay [16]: 3-Hydroxy-3-Methylglutaryl-CoA Synthase 2 (HMGCS2), HMGCS2 (gene 3158)
In words: LTEA_HepaRG_HMGCS2: Life Technologies and Expression Analysis (LTEA) Assay for 3-Hydroxy-3-Methylglutaryl-CoA Synthase 2 (HMGCS2) using HepaRG (AID 2283504). The essentials:
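This steatosis marker was read as HMGCS2 mRNA change in HepaRG cells treated 48 h with up to 100 uM chemical. Normalisation used housekeeping genes; activity in either direction was fitted relative to 0.5% DMSO vehicle.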

Read-out in assay [17]: Cytochrome P450 3A7 (Homo sapiens) (UniProt P24462)
In words: LTEA_HepaRG_CYP3A7: Life Technologies and Expression Analysis (LTEA) Assay for CYP3A7 using HepaRG (AID 2283492). The essentials: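 qRT-PCR of CYP3A7 in HepaRG lysates after 48 h treatment; concentration-response (8 points, max 100 uM) analysed bidirectionally relative to 0.5% DMSO controls.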

Sequence of Cytochrome P450 3A4 (Homo sapiens) (P08684 whole entry, looked up): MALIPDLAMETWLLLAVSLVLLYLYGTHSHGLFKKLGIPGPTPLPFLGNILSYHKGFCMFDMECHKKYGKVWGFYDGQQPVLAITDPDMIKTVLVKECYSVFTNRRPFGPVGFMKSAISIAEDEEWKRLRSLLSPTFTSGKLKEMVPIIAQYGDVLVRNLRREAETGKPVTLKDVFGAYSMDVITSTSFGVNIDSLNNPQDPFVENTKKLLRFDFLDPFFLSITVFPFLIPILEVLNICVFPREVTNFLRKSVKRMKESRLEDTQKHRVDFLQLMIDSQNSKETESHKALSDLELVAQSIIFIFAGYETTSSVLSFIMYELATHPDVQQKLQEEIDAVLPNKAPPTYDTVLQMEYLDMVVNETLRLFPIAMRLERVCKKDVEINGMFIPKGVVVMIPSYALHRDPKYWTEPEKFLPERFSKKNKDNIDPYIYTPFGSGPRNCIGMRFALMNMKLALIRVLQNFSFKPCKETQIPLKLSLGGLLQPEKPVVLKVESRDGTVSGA
Sequence of Hypoxia-inducible factor 1-alpha (Homo sapiens) (Q16665 whole entry, looked up): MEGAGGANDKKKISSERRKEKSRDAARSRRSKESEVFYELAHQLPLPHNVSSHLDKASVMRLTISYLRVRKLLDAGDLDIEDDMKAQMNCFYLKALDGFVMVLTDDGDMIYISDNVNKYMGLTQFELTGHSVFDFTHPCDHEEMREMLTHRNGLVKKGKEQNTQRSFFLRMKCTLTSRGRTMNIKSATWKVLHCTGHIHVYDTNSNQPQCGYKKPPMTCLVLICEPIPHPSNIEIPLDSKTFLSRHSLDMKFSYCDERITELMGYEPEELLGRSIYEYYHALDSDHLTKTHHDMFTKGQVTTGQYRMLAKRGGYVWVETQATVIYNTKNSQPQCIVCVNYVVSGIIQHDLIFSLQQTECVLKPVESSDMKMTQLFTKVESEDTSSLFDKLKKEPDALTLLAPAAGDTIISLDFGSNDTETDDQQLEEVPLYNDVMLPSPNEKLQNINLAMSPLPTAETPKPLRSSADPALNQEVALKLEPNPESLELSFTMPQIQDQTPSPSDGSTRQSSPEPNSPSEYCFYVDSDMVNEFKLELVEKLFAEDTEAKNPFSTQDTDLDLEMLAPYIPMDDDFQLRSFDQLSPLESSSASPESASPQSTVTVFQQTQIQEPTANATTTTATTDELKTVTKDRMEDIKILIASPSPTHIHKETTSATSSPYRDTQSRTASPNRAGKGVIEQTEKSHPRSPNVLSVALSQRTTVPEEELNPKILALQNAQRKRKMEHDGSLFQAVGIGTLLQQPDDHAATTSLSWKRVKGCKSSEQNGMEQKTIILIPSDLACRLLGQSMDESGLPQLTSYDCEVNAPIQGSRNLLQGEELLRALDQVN
Sequence of Cytochrome P450 3A7 (Homo sapiens) (P24462 whole entry, looked up): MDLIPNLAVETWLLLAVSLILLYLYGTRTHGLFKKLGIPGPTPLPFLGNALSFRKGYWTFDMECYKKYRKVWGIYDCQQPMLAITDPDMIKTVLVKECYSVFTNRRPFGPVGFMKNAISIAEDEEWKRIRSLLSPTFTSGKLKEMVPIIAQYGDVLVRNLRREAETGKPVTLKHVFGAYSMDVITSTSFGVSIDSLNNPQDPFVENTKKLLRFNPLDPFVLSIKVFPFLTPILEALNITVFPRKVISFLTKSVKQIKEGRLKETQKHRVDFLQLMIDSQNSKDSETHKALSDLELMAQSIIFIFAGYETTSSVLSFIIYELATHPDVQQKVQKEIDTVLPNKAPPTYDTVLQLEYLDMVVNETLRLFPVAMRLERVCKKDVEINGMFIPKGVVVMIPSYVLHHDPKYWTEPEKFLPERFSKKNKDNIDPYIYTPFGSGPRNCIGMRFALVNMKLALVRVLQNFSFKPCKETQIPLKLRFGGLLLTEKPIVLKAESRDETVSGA

In the case of `COC(=O)c1ccccc1C(=O)OC`, the molecule was classed as inactive (with CYP2E1 (gene 1571); with CYP4A11 (gene 1579); in assay [1]; in assay [2]; in [3]; in [4]). Moreover, the result (with CYP3A5 (gene 1577); in assay [5]; in assay [6]; in assay [7]; in assay [8]; in assay [9]) was inactive. Moreover, the molecule was classed as inactive in assay [10], in assay [11] and in [12].

For the molecule `C=CCC1=C(C)[C@@H](OC(=O)[C@@H]2[C@@H](C=C(C)C)C2(C)C)CC1=O`, the concentration at half-maximal activity (AC50) in the assay with CYP2E1 (gene 1571) was 62.1 µM (active); with CYP4A11 (gene 1579) it was 88.3 µM (active); in assay [5], 50 µM (active); in assay [6], 83.9 µM (active). Besides, the result (in [1]; in [2]; in assay [3]; in assay [4]; with CYP3A5 (gene 1577); in assay [7]) was inactive. Further, the result in assay [8], in [9], in assay [11] and in assay [12] was inactive.

On to `N#Cc1nn(-c2c(Cl)cc(C(F)(F)F)cc2Cl)c(N)c1S(=O)C(F)(F)F` (stereo unspecified), for which the AC50 in the assay with CYP2E1 (gene 1571) is 12.9 µM (active); with CYP4A11 (gene 1579), 24.6 µM (active); in assay [1] it was 32.6 µM (active); in [13] it was 30.2 µM (active); in assay [3], 13.2 µM (active); in assay [4], 29.3 µM (active). The AC50 is 24.1 µM (active) in assay [5]; 26.2 µM (active) in assay [6]; 31.5 µM (active) in assay [9]; 29.1 µM (active) in assay [10]; 80.8 µM (active) in [11]; 11.9 µM (active) in assay [14]. Also, the AC50 in [12] was 79.5 µM (active). Moreover, the result (with CYP3A5 (gene 1577); in assay [8]) was inactive.

In the case of `CC(C)(C)c1ccc(CSc2cnn(C(C)(C)C)c(=O)c2Cl)cc1`, the AC50 in the assay with CYP2E1 (gene 1571) was 1.48 µM (active); in the assay with CYP4A11 (gene 1579) it was 1.75 µM (active); in assay [1], 1.56 µM (active); in [13], 2.06 µM (active); in assay [3], 1.12 µM (active); with CYP3A5 (gene 1577), 2.11 µM (active). For the same molecule, the AC50 in assay [5] is 2.8 µM (active); in assay [6], 1.74 µM (active); in assay [7], 26.1 µM (active); in assay [15], 8.51 µM (active); in assay [9], 2.07 µM (active); in [16], 2.38 µM (active). The outcome in assay [2], in assay [8], in assay [11] and in assay [12] was inactive.

On to `COP(=S)(OC)Oc1nc(Cl)c(Cl)cc1Cl`, for which the outcome (with CYP2E1 (gene 1571); with CYP4A11 (gene 1579); in assay [1]; in assay [2]; in assay [3]; in [4]) was inactive. For the same molecule, the result (in [17]; with CYP3A5 (gene 1577); in assay [5]; in [6]; in assay [8]; in assay [9]) was inactive. The outcome in assay [11] and in assay [12] was inactive.

On to `CCOC(=O)CC(SP(=S)(OC)OC)C(=O)OCC` (stereo unspecified), for which the outcome (in the assay with CYP2E1 (gene 1571); with CYP4A11 (gene 1579); in assay [1]; in assay [2]; in assay [3]; in assay [4]) was inactive. Further, the molecule was classed as inactive (in assay [17]; in the assay with CYP3A5 (gene 1577); in [5]; in [6]; in assay [7]; in assay [8]). Further, the outcome in assay [9], in assay [10], in assay [11], in assay [12] and in [16] was inactive.
